# In PubChem BioAssay (NCATS):
# Values without a mark were called inactive. Inconclusive results are not listed. A call without a number means that no potency is given here. Active and inactive are the calls of the source. Calls come from the whole dose curve; as a rule, active = well fitted curve in the direction sought with a large enough effect; inconclusive = small, poorly fitted or top-dose-only effect, or another doubt; inactive = no such curve, though single readings can be large; an effect the other way counts as inactive or inconclusive.
# Key:
# [1] = biological target: Cytochrome P450 2D6 (Homo sapiens) (UniProt P10635); experiment: qHTS for inhibitors of CYP2D6 against the NCATS DSHEA and TCM libraries (AID 1919972)
# Cytochrome P450 2D6 (Homo sapiens), sequence (P10635 whole entry, looked up): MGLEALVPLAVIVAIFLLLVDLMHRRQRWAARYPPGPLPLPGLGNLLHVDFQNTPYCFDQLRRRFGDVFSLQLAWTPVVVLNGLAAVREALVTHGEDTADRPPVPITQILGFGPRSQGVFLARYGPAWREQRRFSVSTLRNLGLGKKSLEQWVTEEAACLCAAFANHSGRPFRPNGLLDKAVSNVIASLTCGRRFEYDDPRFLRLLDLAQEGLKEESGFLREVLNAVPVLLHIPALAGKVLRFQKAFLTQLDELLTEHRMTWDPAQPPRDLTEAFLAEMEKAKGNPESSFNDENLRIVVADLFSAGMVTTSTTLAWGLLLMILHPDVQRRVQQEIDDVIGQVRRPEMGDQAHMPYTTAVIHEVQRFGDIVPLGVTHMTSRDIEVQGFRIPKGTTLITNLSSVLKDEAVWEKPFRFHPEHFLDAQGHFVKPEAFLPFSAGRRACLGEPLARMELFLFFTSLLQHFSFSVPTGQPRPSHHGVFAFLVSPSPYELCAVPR
# Outline: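 Luminescent P450-Glo read-out of CYP2D6 turnover of a luciferin substrate after NADPH-driven reaction of 30-45 min at room temperature. Compounds were first preincubated 15 min with enzyme at titrated concentrations; quinidine was the intraplate control.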
# [2] = biological target: Cytochrome P450 2C9 (Homo sapiens) (UniProt P11712); experiment: qHTS for inhibitors of CYP2C9 against the NCATS DSHEA and TCM libraries (AID 1919973);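 note: luminogenic pro-luciferin CYP2C9 substrate turned into luciferin with NADPH regeneration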
# Cytochrome P450 2C9 (Homo sapiens), sequence (P11712 whole entry, looked up, canonical isoform): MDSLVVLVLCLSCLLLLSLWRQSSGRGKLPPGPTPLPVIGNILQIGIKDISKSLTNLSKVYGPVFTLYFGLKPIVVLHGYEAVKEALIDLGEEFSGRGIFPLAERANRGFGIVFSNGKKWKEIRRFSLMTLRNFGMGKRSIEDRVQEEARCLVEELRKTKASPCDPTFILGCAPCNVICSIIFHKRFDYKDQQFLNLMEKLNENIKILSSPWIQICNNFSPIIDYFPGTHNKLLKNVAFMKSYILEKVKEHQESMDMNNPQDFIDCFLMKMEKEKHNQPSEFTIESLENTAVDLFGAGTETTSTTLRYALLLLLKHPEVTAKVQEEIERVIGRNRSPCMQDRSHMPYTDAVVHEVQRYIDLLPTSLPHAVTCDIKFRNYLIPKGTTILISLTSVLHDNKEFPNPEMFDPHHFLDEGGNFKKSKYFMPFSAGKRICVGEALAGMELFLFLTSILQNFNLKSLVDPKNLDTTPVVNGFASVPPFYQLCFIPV
# Outline: (§1)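 Read-out is luminescence after P450-Glo detection (30 min, RT). Before that: 15 min compound–enzyme preincubation, then 30-45 min reaction with 1x NADPH regeneration solution, substrate concentration isoform-specific.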
# [3] = biological target: Cytochrome P450 2C19 (Homo sapiens) (UniProt P33261); experiment: qHTS for inhibitors of CYP2C19 against the NCATS DSHEA and TCM libraries (AID 1919974);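 note: luminescence from luciferin released by CYP2C19 oxidation of a pro-luciferin substrate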; note: potency is the fitted concentration of half-maximal effect
# Cytochrome P450 2C19 (Homo sapiens), sequence (P33261 whole entry, looked up): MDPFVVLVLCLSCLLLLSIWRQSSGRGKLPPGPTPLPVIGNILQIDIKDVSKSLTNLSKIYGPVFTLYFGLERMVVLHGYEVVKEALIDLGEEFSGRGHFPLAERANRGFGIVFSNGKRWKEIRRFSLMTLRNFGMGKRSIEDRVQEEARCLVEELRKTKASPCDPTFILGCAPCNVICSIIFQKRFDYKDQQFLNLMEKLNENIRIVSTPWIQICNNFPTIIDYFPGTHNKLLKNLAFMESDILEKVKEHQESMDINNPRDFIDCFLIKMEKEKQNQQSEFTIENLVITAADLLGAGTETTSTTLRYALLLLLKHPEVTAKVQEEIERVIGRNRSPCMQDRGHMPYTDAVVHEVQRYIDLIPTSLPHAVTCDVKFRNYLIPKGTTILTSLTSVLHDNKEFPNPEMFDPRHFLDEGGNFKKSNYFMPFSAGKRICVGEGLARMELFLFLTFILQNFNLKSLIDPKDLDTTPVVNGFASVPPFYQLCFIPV
# Outline: as §1
# [4] = KB-3-1 P-gp reporter qHTS against the NCATS DSHEA and TCM libraries (AID 1919975)
# Outline: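 Cell viability qHTS: 500 KB-3-1 cells/well, substances in titration, ~72 h, 37C; luminescent CellTiter-Glo read.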
# [5] = qHTS Counterscreen for compound interference against the NCATS DSHEA and TCM libraries (AID 1919978); settings: firefly luciferase detection reagent interference, luminescence;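 note: compounds preincubated with 1 µM D-luciferin or buffer before detection reagent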
# Outline: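 Interference check: test samples were incubated with D-luciferin (final 1 uM) or buffer only for 15 min, room temperature, in a qHTS titration up to 39.8 uM, then developed with detection reagent and read by luminescence.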
# [6] = Dual reporter qHTS for agonist of Pregnane X Receptor (hPXR) against the NCATS DSHEA and TCM libraries: Fluorescence readout (AID 1920058)
# Outline: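 HepG2 hPXR-Luc, 2000 cells/well, 5 h attach; cpds ~24 h, 37 °C/5% CO2; CellTiter-Fluor 1 h; fluor. Ex/Em 405/540 nm = viability.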
# [7] = biological target: Nuclear receptor subfamily 1 group I member 2 (Homo sapiens) (UniProt O75469); experiment: Dual reporter qHTS for agonist of Pregnane X Receptor (hPXR) against the NCATS DSHEA and TCM libraries: Luminescence readout (AID 1920059)
# Nuclear receptor subfamily 1 group I member 2 (Homo sapiens), sequence (O75469 whole entry, looked up): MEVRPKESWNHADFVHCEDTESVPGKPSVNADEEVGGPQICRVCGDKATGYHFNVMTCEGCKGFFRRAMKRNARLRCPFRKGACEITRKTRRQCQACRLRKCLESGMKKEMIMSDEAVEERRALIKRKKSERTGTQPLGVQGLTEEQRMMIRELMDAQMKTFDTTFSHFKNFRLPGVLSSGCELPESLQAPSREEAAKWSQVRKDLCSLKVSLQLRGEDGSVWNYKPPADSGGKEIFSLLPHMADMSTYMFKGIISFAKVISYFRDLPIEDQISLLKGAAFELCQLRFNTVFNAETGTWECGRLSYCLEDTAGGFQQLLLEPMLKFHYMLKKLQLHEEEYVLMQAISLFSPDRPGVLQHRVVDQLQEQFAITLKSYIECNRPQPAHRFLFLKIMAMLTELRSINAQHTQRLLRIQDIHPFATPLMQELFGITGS
# Outline: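 hPXR-LucHepG2 cells in phenol red-free DMEM with 5% charcoal-stripped FBS, 2000 cells/well, attached 5 h, then exposed 24 h at 37C to compounds; rifampicin as positive agonist control (2.8 nM–92 uM). Luciferase luminescence read.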
# [8] = biological target: Nuclear receptor subfamily 1 group I member 2 (Homo sapiens) (UniProt O75469); experiment: Dual reporter qHTS for antagonist of Pregnane X Receptor (hPXR) against the NCATS DSHEA and TCM libraries: Luminescence Readout (AID 1920060);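 note: HepG2 cells carrying hPXR luciferase reporter stimulated with rifampicin at 2 µM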
# Outline: (§2)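 In antagonist mode, 2 uM rifampicin was added to hPXR-Luc HepG2 cells alongside test substances, incubated 24 h at 37 C; luminescence gave reporter activity, and CellTiter-Fluor fluorescence (405/540 nm) gave viability.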
# [9] = Dual reporter qHTS for antagonist of Pregnane X Receptor (hPXR) against the NCATS DSHEA and TCM libraries: Fluorescence Readout (AID 1920061)
# Outline: as §2
# [10] = biological target: ATP-dependent 6-phosphofructokinase (Trypanosoma brucei brucei) (UniProt O15648); experiment: qHTS Assay to Find Inhibitors of T. brucei phosphofructokinase: hit validation (AID 492961);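 note: luminescence reports ADP formed as PFK phosphorylates fructose-6-phosphate with ATP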
# ATP-dependent 6-phosphofructokinase (Trypanosoma brucei brucei), sequence (O15648 whole entry, looked up): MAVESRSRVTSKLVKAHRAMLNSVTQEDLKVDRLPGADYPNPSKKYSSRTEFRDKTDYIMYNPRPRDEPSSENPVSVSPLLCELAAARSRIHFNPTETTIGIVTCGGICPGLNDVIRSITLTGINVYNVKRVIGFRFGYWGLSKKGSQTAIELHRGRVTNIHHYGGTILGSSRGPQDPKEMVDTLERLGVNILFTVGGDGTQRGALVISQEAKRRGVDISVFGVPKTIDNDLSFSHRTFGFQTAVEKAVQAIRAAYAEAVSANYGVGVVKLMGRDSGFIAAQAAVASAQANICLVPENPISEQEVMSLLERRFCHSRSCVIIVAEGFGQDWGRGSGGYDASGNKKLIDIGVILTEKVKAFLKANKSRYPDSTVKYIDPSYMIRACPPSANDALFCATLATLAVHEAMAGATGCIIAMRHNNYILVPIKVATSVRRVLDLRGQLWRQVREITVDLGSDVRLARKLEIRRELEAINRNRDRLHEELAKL
# Outline: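 PFK 1.25 nM, F6P 0.5 mM, ATP 0.1 mM, MgCl2 5 mM, 0.1 M TEA pH 8.0, Tween20 0.01%, BSA 0.1%; 45 min RT. ADP-Glo two-step detection, luminescence. qHTS titration; curve fitting with curve-class categorization.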
# [11] = test system: 3D7; experiment: qHTS profiling for inhibitors of Plasmodium falciparum proliferation (AID 504749); note: nearly all actives have a fitted effect of over 60% in size; note: potency is the fitted concentration of half-maximal effect; settings: P. falciparum in erythrocytes, SYBR Green DNA, 72 h; series mostly up to 28.7 µM
# Outline: (§3)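 Parasite proliferation within erythrocytes, 72 h exposure. Endpoint: SYBR Green I fluorescence after overnight lysis at room temperature. Controls: 0.29 uM artemisinin, DMSO.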
# [12] = test system: 7G8; experiment: as above; settings: P. falciparum in erythrocytes, SYBR Green DNA, 72 h; series mostly up to 28.7 µM
# Outline: as §3
# [13] = test system: CP192; experiment: as above; settings: P. falciparum in erythrocytes, SYBR Green DNA, 72 h; series mostly up to 28.7 µM
# Outline: as §3
# [14] = test system: CP201; experiment: as above; settings: P. falciparum in erythrocytes, SYBR Green DNA, 72 h; series mostly up to 28.7 µM
# Outline: as §3
# [15] = test system: DIV14; experiment: as above; settings: P. falciparum in erythrocytes, SYBR Green DNA, 72 h; series mostly up to 28.7 µM
# Outline: as §3
# [16] = test system: DIV17; experiment: as above; settings: P. falciparum in erythrocytes, SYBR Green DNA, 72 h; series mostly up to 28.7 µM
# Outline: as §3
# [17] = test system: GB4; experiment: as above; settings: P. falciparum in erythrocytes, SYBR Green DNA, 72 h; series mostly up to 28.7 µM
# Outline: as §3
# [18] = test system: HB3; experiment: as above; settings: P. falciparum in erythrocytes, SYBR Green DNA, 72 h; series mostly up to 28.7 µM
# Outline: as §3
# [19] = test system: P94_40; experiment: as above; settings: P. falciparum in erythrocytes, SYBR Green DNA, 72 h; series mostly up to 28.7 µM
# Outline: as §3
# [20] = test system: PC49; experiment: as above; settings: P. falciparum in erythrocytes, SYBR Green DNA, 72 h; series mostly up to 28.7 µM
# Outline: as §3
smiles,measurement,setting,value
CC/C=C\C/C=C\C/C=C\C/C=C\C/C=C\CCCCCC(=O)O,"activity change, negative = inhibition",[1],-3.67% [at 4.27 µM]
same,Potency,[2],inactive
same,Potency,[3],inactive
same,"activity change, negative = inhibition",[4],-17.1% [at 3.26 µM]
same,max response,[5],0.0363%
same,activation,[6],-9.65% [at 5 µM]
same,activation,[7],-6.56% [at 5 µM]
same,"activity change, negative = inhibition",[8],-29.3% [at 5 µM]
same,"activity change, negative = inhibition",[9],2.07% [at 5 µM]
C[C@@H](C(=O)O)c1ccc(-c2ccccc2)c(F)c1,outcome,[10],inactive
same,Potency,[11],inactive
same,Potency,[12],inactive
same,Potency,[13],inactive
same,Potency,[14],inactive
same,Potency,[15],inactive
same,Potency,[16],inactive
same,Potency,[17],inactive
same,Potency,[18],inactive
same,Potency,[19],inactive
same,Potency,[20],inactive
CCOC(=O)C(CCc1ccccc1)NC1CCc2ccccc2N(CC(=O)O)C1=O (stereo not given),outcome,[10],inactive
same,Potency,[11],inactive
same,Potency,[12],7.94 µM (active)
same,Potency,[13],inactive
same,Potency,[14],inactive
same,Potency,[15],7.57 µM (active)
same,Potency,[16],10.7 µM (active)
same,Potency,[17],15.1 µM (active)
same,Potency,[18],inactive
same,Potency,[19],inactive
same,Potency,[20],inactive
CCCCC[C@H](O)CC(=O)CCc1ccc(O)c(OC)c1,outcome,[1],inactive
same,Potency,[2],inactive
same,Potency,[3],14.1 µM (active)
same,outcome,[4],inactive
same,max response,[5],0.254%
same,outcome,[6],inactive
same,outcome,[7],inactive
same,outcome,[8],inactive
same,outcome,[9],inactive
